8 compounds from the supplement of paper PMC13380429 can be followed below.

Assay [1] relates to Vero E6 infected with SARS-CoV-2. The assay is described as follows: inhibition of SARS-CoV-2 cytopathic effect; higher = more antiviral protection, active = above 15. Particulars: 48 h. A general note: Protection from cytopathic effect is a common read-out in antiviral testing.
Assay [2] shares this test system. As to the kind of experiment: morphology score (similarity to uninfected cells); higher = more like uninfected cells. Particulars: 24 h.
Assay [3] has the same test system. As to the kind of experiment: SARS-CoV-2 infection rate relative to infected DMSO; higher = more infection, active = 60 or less. The conditions noted are these: 24 h.

Regarding `O=C(Nc1ccccc1Br)N[C@@H]1CCN(c2ccc(C(F)(F)F)cn2)C1`, the “inhibition of SARS-CoV-2 cytopathic effect” value (“inhibition” for short) is 3.02% (inactive) in assay [1] (1 nM); 3.06% (inactive) in assay [1] (8.33 nM); 1.72% (inactive) in assay [1] (100 nM); 3.42% (inactive) in assay [1] (833.33 nM); 1.82% (inactive) in assay [1] (10000 nM).

`Oc1ccc([C@H]2COc3cc(O)ccc3C2)cc1` [equol] (10 µM): in assay [2], the morphology score is -0.116. For the same compound, in assay [3], the SARS-CoV-2 infection rate was 114% (inactive).

For the compound `C[C@@H](NCc1cc(Br)cc2nc(O)c(O)nc12)P(=O)(O)O` (10 µM), the morphology score in assay [2] was found to be 0.0389. Also, the SARS-CoV-2 infection rate in assay [3] is 101% (inactive).

For the compound `O=C(O)CNC(=O)c1ccccc1I` [2-iodohippuric-acid], the “inhibition” value is 3.32% (inactive) in assay [1] (1 nM); 2.66% (inactive) in assay [1] (8.33 nM); 0.05% (inactive) in assay [1] (100 nM); 0.88% (inactive) in assay [1] (833.33 nM); 0.58% (inactive) in assay [1] (10000 nM).

Compound `CC(=O)S[C@@H]1CC2=CC(=O)CC[C@]2(C)[C@H]2CC[C@@]3(C)[C@@H](CC[C@@]34CCC(=O)O4)[C@H]12` [spironolactone] (10 µM) showed a morphology score in assay [2] of 0.291. For the same compound, in assay [3], the SARS-CoV-2 infection rate is 98.5% (inactive).

Turning to `CC1(C)Oc2ccc(C#N)cc2[C@H](N(Cc2ncc[nH]2)c2ccc(Cl)cc2)[C@H]1O`, the “inhibition” value was 0.45% (inactive) in assay [1] (1 nM); -1.34% (inactive) in assay [1] (8.33 nM); 1.85% (inactive) in assay [1] (100 nM); 2.7% (inactive) in assay [1] (833.33 nM); -1.77% (inactive) in assay [1] (10000 nM).

As to `Cc1cc(C2CCCCC2)n(O)c(=O)c1` [ciclopirox], the “inhibition” value in assay [1] (1 nM) was 0.88% (inactive); in assay [1] (8.33 nM) it was 1.21% (inactive); in assay [1] (100 nM) it was 0.99% (inactive); in assay [1] (833.33 nM) it was -0.09% (inactive); in assay [1] (10000 nM), -2.68% (inactive).

`COC(=O)[C@H](CC(C)C)NC(=O)c1ccc(NC[C@@H](N)CS)cc1-c1cccc2ccccc12`: the “inhibition” value was -1.19% (inactive) in assay [1] (1 nM); 4.63% (inactive) in assay [1] (8.33 nM); -0.9% (inactive) in assay [1] (100 nM); -1.25% (inactive) in assay [1] (833.33 nM); -4.69% (inactive) in assay [1] (10000 nM).
